# A549 tox = Nrf2 qHTS screen for inhibitors: counterscreen for cytotoxicity. A549 ARE-Fluc cells, CellTiter-Fluor viability, 18-24 h. Potency, µM (titrated, usually from 46 µM), for inactives: at the highest dose activity change, negative = cytotoxicity, usual class: inhibitors. hit rate 0.16% among 390,000; note: % is set by controls: 0 for no effect and ±100 for the full control effect
#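 A549 ARE_Fluc cells in 5% FBS OPTI-MEM were exposed to compounds in concentration-response for 18-24 h at 37 deg C. Viability was read by CellTiter-Fluor fluorescence (Ex 405/Em 525) after 30 min, before the luciferase read.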
# Nrf2 ARE act = qHTS of Nrf2 Activators; Potency, µM (series often up to 46.1 µM), for the others: at the top dose activation, actives largely listed as activators; AREc32 ARE-luciferase reporter (MCF7-derived line), luminescence, 24 h; AID 624171, 2012; hit rate 0.31% among 410,000; note: % of control where 0% means no effect; nearly all actives have a fitted effect of over 65% in size
#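 Each well held 1000 AREc32 cells, which were incubated with compound for 24 hr at 37 deg C after overnight attachment, and ARE reporter activity was quantified by firefly luciferase luminescence.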
# Nrf2 block = Nrf2 qHTS screen for inhibitors; hit rate 2.1% among 360,000; A549 ARE-Fluc reporter, luciferase luminescence, 18-24 h; Potency, µM (top dose mostly 46 µM), for inactives: at the highest dose activity change, negative = inhibition, most hits filed as inhibitors; note: % is set by controls: 0 for no effect and ±100 for the full control effect; nearly all actives have a fitted effect of over 60% in size
#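 Nrf2 function is reported as luminescence of an ARE-controlled luciferase in A549 cells. Compounds were tested at several concentrations, and a CellTiter-Fluor read on the same wells flagged cytotoxicity.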
# Epigenetic derep = Quantitative High-Throughput Screen for Regulators of Epigenetic Control; murine LDR cells, GFP reporter derepression, 30 h; Potency, µM (doses to about 53.9 µM), for the others: at the top dose GFP activation, most hits filed as activators; hit rate 0.2% among 280,000; AID 1865, 2009; note: % of control where 0% means no effect; nearly all actives have a fitted effect of over 60% in size
#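 GFP-positive cell count by laser-scanning cytometry (objects 20–120 um) after 30 h, 37 C compound exposure of murine LDR cells; reporter is CMV-GFP integrated at a silenced locus, inducible by HDAC or DNMT inhibitors.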
# PINK1 expr mod = A Quantitative High throughput Screen to Identify Chemical Modulators of PINK1 Expression; PINK1 immunofluorescence, high-content cytometry, 24 h; Potency, µM (top dose mostly 76.6 µM), inactives show top-dose activation (PINK1 increase), most hits filed as activators; hit rate 0.2% among 410,000; active = well fitted activation curve with a large enough effect; inconclusive = small, poorly fitted or top-dose-only effect; cell line not stated here; note: % of control where 0% means no effect; nearly all actives have a fitted effect of over 65% in size
#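 Measures PINK1 amount and localization on or inside mitochondria by immunofluorescence. Stable cells get compounds at 5 concentrations for 24 hours before fixation and staining; CCCP controls included.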
# Starred values were filed as active, the others as inactive; ? = inconclusive; . = no result given; [ ] = remark or other dose. Rows were chosen to be rich in hits. Some 2.4% of all compounds tested hit in one or more screens of this group. Unless noted, calls come from the whole dose curve; as a rule, active = well fitted curve in the direction sought with a large enough effect; inconclusive = small, poorly fitted or top-dose-only effect, or another doubt; inactive = no such curve, though single readings can be large; an effect the other way counts as inactive or inconclusive. Potency is the fitted concentration of half-maximal effect.
SMILES,A549 tox,Nrf2 ARE act,Nrf2 block,Epigenetic derep,PINK1 expr mod
Cc1cc(OC(=O)c2ccccc2Cl)cc(=O)n1C,3%,-2%,8.2µM*,-1%,6%
Cc1cnc(C)c(-c2cccc3c2OC(CNC(=O)/C=C/c2ccncc2)C3)n1 (configuration not stated),.,.,.,.,0%
Cc1ccc(Cl)cc1N1CCN(c2ncnc3onc(C)c23)CC1,-19%,0%,21µM*,0%,-4%
c1ccc(Cn2ncc3c(NCc4ccco4)ncnc32)cc1,-1%,4µM*,?,-11%,8%[38.3 µM]
OC(COc1ccc(OCC(O)CN2CCCCCC2)cc1)CN1CCCCCC1 (configuration not stated),2.6µM*,-1%,.,-2%,3%
CCC(=O)Nc1cccc(C(=O)/C=C/c2ccc(F)cc2)c1,?,-3%,23µM*,2%,-3%
COc1ccc(OC)c(CNC(=O)CSc2c3c(nc4cc(Cl)ccc24)CCCC3)c1,-16%,?,-16%,5%,4%
COc1ccc(C(=O)Nc2nnc(-c3ccc(F)cc3)s2)c(OC)c1,-1%,0%,16µM*,.,4%
C[C@@H]1CN(Cc2ccc3c(c2)CN(C(=O)CCc2nc4ccc(F)cc4[nH]2)CCO3)C[C@H](C)O1,.,.,.,.,0%
COc1ccc(-n2nnnc2C2CCN(S(=O)(=O)c3ccc(NC(C)=O)cc3)CC2)cc1,-20%,-1%,9.2µM*,4%,4%
Cn1cc(-c2nc3cnc(N4CCOCC4)nc3n(CCC#N)c2=O)c2ccccc21,.,.,.,.,6%
COc1ccc(NC(=O)/C(C#N)=C\c2ccc(N3CCOCC3)o2)cc1,-24%,2%,?,16µM*,21%
COc1ccc(NS(=O)(=O)c2ccc(Oc3ncccn3)cc2)cc1,0%,0%,21µM*,0%,0%
Cc1cc2c(s1)c1cnn(Cc3ccccc3Cl)c(=O)c1n2C,-5%,.,18%,.,.
S=C(c1cn(CCOc2cccc3ccccc23)c2ccccc12)N1CCCC1,-12%,3%,?,-1%,28µM*
O=C(NC(=S)Nc1ccc(Oc2ccccc2)cc1)c1ccc(Cl)cc1,-20%,1%,26µM*,-1%,1%[38.3 µM]
Cc1onc(-c2ccccc2)c1C(=O)OCC(=O)Nc1ccc(OC(F)(F)F)cc1,-8%,1%,23µM*,.,?
COCCNC(=O)c1cnn2c(C(F)F)cc(-c3ccc(C)cc3)nc12,0%,0%,0%,-6%,0%
O=C(Nc1ccc2oc(=O)ccc2c1)c1ccc(-c2ccccc2[N+](=O)[O-])o1,-3%,4%,?,2%,5%
CCN(Cc1ccncc1)Cc1ccc2c(c1)CN(C(=O)c1cccc3c(C)c(C)[nH]c13)CCO2,.,.,.,.,2%
Cc1cc(N2CCN(C)CC2)ccc1NC(=O)c1c2c(nc3ccccc13)CCN(Cc1ccccc1)C2,10µM*,28%,18µM*,-3%,3%
COc1ccccc1NC(=O)c1ccc(-c2nc(COc3ccc(C)cc3)c(C)o2)cc1,2%,0%,?,1%,2%
CC(C)n1nc(C(=O)Nc2nnc(SCc3c(Cl)cccc3Cl)s2)c2ccccc2c1=O,3%[1.84 µM],0%,?,1%,5.6µM*
COc1cc2c3nnc(-c4ccc(F)cc4)c-3cn(Cc3ccccc3F)c2cc1OC,-7%,?,-4%,6.3µM*,?
CCCN1CCN(C(=O)Cn2nc(C)n3c(cc4sccc43)c2=O)CC1,13%,1%,5%,.,0%
SMILES,A549 tox,Nrf2 ARE act,Nrf2 block,Epigenetic derep,PINK1 expr mod
O=C(Nc1ccccc1F)c1coc(=O)c(Br)c1,-7%,27%,?,2%,4%
Cc1ccc(OCC(=O)Nc2ccc(N3CCN(C(=O)c4ccco4)CC3)cc2)cc1C,-6%,2%,?,-3%,2%
Cc1cccc(OCC(=O)Nc2cc(C)c(O)c(-c3nc4ccccc4o3)c2)c1,.,.,.,.,1%
Cc1ccn2c(NC3CCCCC3)c(-c3cccc(SC4CCCCC4)c3)nc2c1,-14%,-1%,?,.,20µM*
CCCCN(CC)CCNC(=O)C1CCN(c2nnc(C)c3c(C)n(-c4ccc(C)cc4)nc23)CC1,23µM*,4%,?,7%,4%
CCCCC/C=C\C\C=C/C=C/C=C/[C@@H](SC[C@H](N)C(=O)NCC(=O)O)[C@@H](O)CCCC(=O)O,.,.,.,0%,.
Cc1nn(C)cc1CN(C)C(=O)c1nn2c(c1Cl)NC(c1cccs1)CC2C(F)(F)F (configuration not stated),-5%,0%,16µM*,-1%,.
CCCCOC(=O)c1ccc(NS(=O)(=O)c2c(C)nc3scc(C)n3c2=O)cc1,-9%,6%,16µM*,-1%,3%
Cc1ccc(OCCn2c(CCNC(=O)C3CCCCC3)nc3ccccc32)cc1,-9%,.,?,-4%,0%
Cc1ccc(SCC(=O)Nc2cc([N+](=O)[O-])ccc2O)cc1,5%,1%,17%,1%,16µM*
S=C(NCc1ccccn1)NN=Cc1ccccn1,?,-1%,15µM*,.,-1%
O=C(/C=C/c1cccs1)c1ccc(Br)cc1,-9%,?,-2%,-1%,5%
C=CCC[C@@H](Cc1ccc(F)cc1)C(=O)OC[C@@H](NC(=O)[C@@H](CC=C)CC(=O)N[C@@H](CO)Cc1ccccc1)C(C)(C)C,?,-1%,21µM*,.,14%
CCN(CC)C(=O)[C@H]1C[C@H](CC(=O)NC(C)(C)C)C(=O)N2CCc3c([nH]c4ccc(Cl)cc34)[C@]12C,-8%,6%,-18%,.,1%
Cc1oc(-c2ccccc2NC(=O)c2ccccn2)nc1CNC(=O)c1cccc(C#CC(C)(C)O)c1,.,.,.,.,-1%
COc1ccc(CCC(=O)Nc2ccc(C)c(S(=O)(=O)N(C)C)c2)cc1OC,-2%,0%,13µM*,3%,4%
Cc1ccccc1Cc1nc2cccnc2n1C1CCN(C(=O)CC2NC(=O)c3ccccc32)CC1 (configuration not stated),.,.,.,.,1%
COc1ccccc1C1CN(Cc2c(C)nn(C)c2Cl)Cc2ccccc2O1 (configuration not stated),.,.,.,.,-1%
COc1ccc(OCC(O)CN2CCCCCC2)cc1 (configuration not stated),0%,0%,3%,1%,6%[38.3 µM]
O=S(=O)(c1ccc(Cl)cc1)N1CCN(c2nc(-c3ccccc3)nc3ccccc23)CC1,1%,.,?,.,0%
O=C(Nc1ccccc1Cl)N1CCN(c2ccc3nnc(-c4ccc(F)cc4)n3n2)CC1,-9%,0%,?,0%,5%
O=C(Nc1ncc(Cc2ccccc2Cl)s1)c1ccc(-c2cccc([N+](=O)[O-])c2)o1,11%,-1%,16µM*,-1%,1%
